Screens as filed in PubChem BioAssay.
Sampled rows, rich in hits. Any-hit rate of the full collection: about 3.5%.
TEAD-YAP inh = TEAD-YAP interaction inhibition. inhibition, % at 9.12 µM. 1.4% of 640,000 active. HEK-TIYL cells, TEAD-Gal4/YAP UAS-luciferase luminescence; in the data active = inhibition above about 32%;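 also: 0% = median of test compound wells and 100% = reference inhibitor wells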
MITF inh = human MITF inhibition, primary screen | inhibition, % at 2.6 µM | AlphaScreen MITF homodimerization, bead proximity signal | 0.91% of 650,000 active; in the data active = inhibition above about 50%;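 also: 0% = vehicle wells with protein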
GPR151 activ = activates the human receptor GPR151. PathHunter beta-arrestin GPR151 cells, luminescence. activation, % at 11.2 µM. Q8TDV0. AID 1508602. 1% of 650,000 active; in the data active = activation above about 4.9%;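 also: 0% = median of compound wells and 100% = cells with positive control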
FBW7 activator = human FBW7 E3 ligase activation, primary screen; normalized activity (activation), % at 26.1 µM; 0.13% of 650,000 active; AID 1259310; Q969H0; AlphaScreen FBW7–phospho-cyclin E peptide binding, activator screen; in the data active = normalized activity above about 1.9%;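 also: purified mutant Fbw7 with reduced substrate affinity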
Numbers without * were called inactive.

SMILES	TEAD-YAP inh	MITF inh	GPR151 activ	FBW7 activator
Cc1ccc2c(c1)C(=O)CC(c1ccc3c(c1)OCCO3)O2 (centres undefined)	-50.4	-1.0	0.7	0.0
COc1ccc(Cc2nnc(SCC(=O)Nc3ccc(F)cc3)o2)cc1	1.6	-2.4	-0.3	0.3
O=C(O)c1cc(N2C(=O)C3CC=CCC3C2=O)ccc1N1CCOCC1 (centres undefined)	11.3	6.8	0.1	2.0*
Cn1c(SCC2CCCCO2)nnc1-c1ccccc1 (centres undefined)	-32.8	-5.5	-0.3	-0.1
c1ccc(-c2nc(NCc3cccnc3)c3ncn(-c4ccccc4)c3n2)cc1	17.1	2.4	-1.0	-0.1
CC(C)(C)NS(=O)(=O)c1ccc(NC(=O)COc2ccc([N+](=O)[O-])cc2)cc1	-1.2	-5.7	0.8	-0.1
Cc1cc(C(=O)Nc2ccc([N+](=O)[O-])cc2)no1	-42.9	-7.7	0.3	0.0
COc1ccc(OC)c(NC(=O)c2ccc(Cl)cc2Cl)c1	-8.3	8.9	0.1	-0.1
CC1=NOC(=O)/C1=C/c1ccc(OCc2ccc(Cl)cc2)cc1	-42.0	56.5*	-2.4	0.1
COc1ccc(CCNc2cc(-c3cccc(N)c3)nc(N)n2)cc1	35.2*	13.5	1.2	0.0
CC(C)[C@H](NC(N)=O)C(=O)Nc1ccc(-c2nnc3n2CCCCC3)cc1	-1.5	-15.4	-0.1	0.2
N#CC(C#N)C(C#N)(C#N)C1CCCCC1=O (centres undefined)	11.6	21.5	1.3	-0.6
COc1ccc2c(c1)N(C(=O)CN1C(=O)CCC1=O)C(C)(C)c1ssc(=S)c1-2	4.0	0.3	0.6	-0.1
COc1cccc(OC)c1C(=O)Nn1c(C2CC2)nc2cc(Cl)ccc2c1=O	-28.2	0.9	-0.1	0.1
CC(C)c1ccc2oc(-c3ccc(Cl)c(N)c3)nc2c1	82.9*	2.0	-5.9	0.1
c1cncc(Nc2nc(NCCN3CCOCC3)c3ncn(C4CCCCC4)c3n2)c1	42.4*	-1.9	-1.3	-0.1
COc1ccc(/C=N/Nc2nc3ccccc3s2)cc1	34.1*	1.1	0.6	0.0
O=C(N/N=C/c1c2ccccc2cc2ccccc12)C(=O)NC1CC1	56.9*	-4.2	1.0	1.3
CCC(CC)C(=O)N1c2ccccc2C(=C2SC(C(=O)OC)=C(C(=O)OC)S2)C(=S)C1(C)C	3.6	54.5*	1.1	0.4
O=C1NC(=O)N(c2ccc(F)cc2)C(=O)/C1=C\c1ccc(SCc2ccco2)o1	11.6	86.7*	0.8	-1.0
CC(C)C(=O)NCCc1nc2ccccc2n1Cc1ccccc1	-4.1	7.6	-0.1	0.0
O=C(NCCc1ccccc1)c1ccccc1Cl	33.3*	3.2	-4.4	-0.1
COc1ccccc1C(=O)Nc1cc(-c2nc3cc(C(C)C)ccc3o2)ccc1Cl	34.5*	-0.2	0.4	0.0
Nc1ccc2c(c1)OC1(CCCC1)O2	93.7*	10.8	-1.0	-0.6
O=C(c1ccccc1)n1c2ccccc2c2ccccc21	36.2*	18.1	-0.2	0.3
SMILES	TEAD-YAP inh	MITF inh	GPR151 activ	FBW7 activator
O=C(NNc1ccc([N+](=O)[O-])cc1[N+](=O)[O-])c1ccccc1	73.0*	14.1	-0.3	-0.3
O=C(O)c1ccc(NC(=O)C2CC(=O)N(Cc3ccc4c(c3)OCO4)C(=Nc3cccc(C(F)(F)F)c3)S2)cc1 (centres undefined)	15.3	-0.2	0.8	0.0
O=C(c1ccccc1)c1ccc(O)c(O)c1	2.9	-11.9	0.3	0.1
NC(=O)C1Cc2ccccc2N1C(=O)CCC1CCCCC1 (centres undefined)	8.8	-3.9	0.4	0.0
CN1CCN(c2c(F)cc3c(=O)c(C(=O)O)cn4c3c2OCN4C)CC1	3.0	1.0	1.6	-0.3
CN(C)c1ccc(/C=C/c2ccc3ccccc3n2)cc1	92.6*	-35.0	-9.8	0.8
CCOc1ccc(N2C(=O)CC(Sc3ccccc3C(=O)O)C2=O)cc1 (centres undefined)	0.9	-5.5	-0.5	0.0
c1ccc2[nH]c(CNc3nc(N4CCN(Cc5ccc6c(c5)OCO6)CC4)nc4c3ncn4C3CCCCC3)nc2c1	41.0*	-1.2	2.8	-0.1
COc1ccc(C2(O)CSC3=C(C#N)C(c4cccc(Cl)c4)CC(=O)N32)cc1OC (centres undefined)	-6.8	-5.6	-0.6	-0.1
COc1cc(Nc2cc(C)nc(N3CCN(c4ccccn4)CC3)n2)cc(OC)c1OC	52.5*	4.4	2.7	-0.1
CCOCCCNC(=O)/C(C#N)=C/c1ccc(Cl)c([N+](=O)[O-])c1	5.2	15.9	-2.8	0.7
COc1ccccc1CCNC(=O)Cc1csc(SCc2ccc(Cl)cc2)n1	2.7	-0.1	-0.1	0.0
